Reference: PubChem BioAssay (NCI)
This is part of a sample that, as a whole, favours compounds with a hit. Of some 83,000 tested, about 20% had one in any assay.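 The endpoint reported here, percent growth, reads 100 for growth as untreated, 0 for no net growth and -100 for all cells dead.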 The source made the active and inactive calls. The calls were made as follows: active = growth percent below 10; inactive = the rest.

Experiments:
Assay in all cases: NCI-60 one-dose screen, 48 h (100 = growth as untreated, 0 = no growth, -100 = all killed)
Conditions in all cases: 10 µM unless noted
DU-145 prostate = system: DU-145 prostate
K-562 leukemia = system: K-562 leukemia
MDA-MB-231 breast = system: MDA-MB-231 breast
RXF 393 renal = system: RXF 393 renal
SF-268 CNS = system: SF-268 CNS
SF-539 CNS = system: SF-539 CNS
UACC-257 melanoma = system: UACC-257 melanoma
M14 melanoma = system: M14 melanoma
HCT-15 colon = system: HCT-15 colon
HT29 colon = system: HT29 colon
SNB-75 CNS = system: SNB-75 CNS
SNB-19 CNS = system: SNB-19 CNS
U251 CNS = system: U251 CNS
PC-3 prostate = system: PC-3 prostate
SK-MEL-5 melanoma = system: SK-MEL-5 melanoma
UACC-62 melanoma = system: UACC-62 melanoma
LOX IMVI melanoma = system: LOX IMVI melanoma
SK-MEL-28 melanoma = system: SK-MEL-28 melanoma
MALME-3M melanoma = system: MALME-3M melanoma
SF-295 CNS = system: SF-295 CNS

Measured: growth

O=C(O)c1ccccc1N=Cc1ccccc1
inactive: DU-145 prostate 108% | K-562 leukemia 99.2% | MDA-MB-231 breast 109% | RXF 393 renal 132% | SF-268 CNS 109% | SF-539 CNS 101% | UACC-257 melanoma 113% | M14 melanoma 109% | HCT-15 colon 111% | HT29 colon 108% | SNB-75 CNS 119% | SNB-19 CNS 112% | U251 CNS 106% | PC-3 prostate 87.6% | SK-MEL-5 melanoma 116% | UACC-62 melanoma 119% | LOX IMVI melanoma 92.6% | SK-MEL-28 melanoma 129%

N[C@@H](CO)C(=O)O
inactive: DU-145 prostate 101% | K-562 leukemia 110% | MDA-MB-231 breast 93.4% | RXF 393 renal 108% | SF-268 CNS 95.1% | SF-539 CNS 113% | UACC-257 melanoma 104% | M14 melanoma 107% | HCT-15 colon 109% | HT29 colon 109% | SNB-75 CNS 93.3% | SNB-19 CNS 105% | U251 CNS 102% | PC-3 prostate 96.8% | SK-MEL-5 melanoma 104% | UACC-62 melanoma 91.9% | LOX IMVI melanoma 130% | SK-MEL-28 melanoma 107%

CN1CCN(c2ccc(N3Cc4ccccc4OC4=C3C(=O)c3c(O)ccc(O)c3C4=O)cn2)CC1
inactive: SNB-19 CNS 11%
active: DU-145 prostate -95.9% | MALME-3M melanoma -84.2% | MDA-MB-231 breast -75.1% | RXF 393 renal -93.6% | SF-268 CNS -6.04% | SF-539 CNS -58.3% | UACC-257 melanoma -88.9% | M14 melanoma -76.8% | HCT-15 colon -74.9% | HT29 colon -42.8% | SNB-75 CNS -21.8% | U251 CNS -4.98% | PC-3 prostate 1.25% | SK-MEL-5 melanoma -61.9% | UACC-62 melanoma -59.9% | LOX IMVI melanoma -71.4% | SK-MEL-28 melanoma -60%

COc1ccc(/C(=C\c2cc(OC)c(OC)c(OC)c2)C(=O)Nc2nc3ccc(Cl)cc3s2)cc1
inactive: DU-145 prostate 93% | MALME-3M melanoma 93.8% | MDA-MB-231 breast 90.9% | RXF 393 renal 109% | SF-268 CNS 71.1% | SF-539 CNS 100% | UACC-257 melanoma 92.1% | M14 melanoma 105% | HCT-15 colon 93.2% | HT29 colon 88.3% | SNB-75 CNS 89% | SNB-19 CNS 105% | U251 CNS 90.8% | PC-3 prostate 87.5% | UACC-62 melanoma 77.6% | LOX IMVI melanoma 92.5% | SK-MEL-28 melanoma 107%

CC1=C(O)C(=O)C(c2c(C)cc(C)c(Br)c2C)=C(O)C1=O
inactive: DU-145 prostate 78.4% | K-562 leukemia 48.8% | MDA-MB-231 breast 93.5% | RXF 393 renal 28.9% | SF-295 CNS 52.6% | SF-539 CNS 65.2% | UACC-257 melanoma 86.5% | M14 melanoma 70.2% | HCT-15 colon 35.5% | HT29 colon 66.7% | SNB-75 CNS 59.6% | SNB-19 CNS 63.9% | PC-3 prostate 84.5% | SK-MEL-5 melanoma 57.4% | LOX IMVI melanoma 35.7% | SK-MEL-28 melanoma 73.5%

CC(=O)N[C@@H](CCC(N)=O)C(=O)O
inactive: DU-145 prostate 112% | MDA-MB-231 breast 87.2% | RXF 393 renal 90% | SF-268 CNS 108% | SF-539 CNS 113% | UACC-257 melanoma 97.4% | M14 melanoma 93.4% | HCT-15 colon 113% | HT29 colon 95.6% | SNB-75 CNS 69.2% | SNB-19 CNS 126% | U251 CNS 102% | PC-3 prostate 74.5% | SK-MEL-5 melanoma 101% | UACC-62 melanoma 98.2% | LOX IMVI melanoma 91.4% | SK-MEL-28 melanoma 101%
active: K-562 leukemia 9.01%

COc1ccc(Nc2ncccc2C(=O)NCc2cn(Cc3cc(OC)cc(OC)c3)nn2)cc1
inactive: DU-145 prostate 95.2% | K-562 leukemia 84.3% | MDA-MB-231 breast 105% | RXF 393 renal 96.1% | SF-268 CNS 87.2% | SF-539 CNS 90.3% | UACC-257 melanoma 98.1% | M14 melanoma 98.7% | HCT-15 colon 104% | HT29 colon 97.8% | SNB-75 CNS 81.7% | SNB-19 CNS 106% | U251 CNS 98.6% | PC-3 prostate 90.9% | SK-MEL-5 melanoma 97.6% | UACC-62 melanoma 97.1% | LOX IMVI melanoma 96.5% | SK-MEL-28 melanoma 113%

COc1ccc2c(c1)CCCC21C(=O)Nc2c(Cl)cccc21 (stereo not given)
inactive: DU-145 prostate 93% | MALME-3M melanoma 63.3% | MDA-MB-231 breast 77.4% | RXF 393 renal 86.5% | SF-268 CNS 75.8% | SF-539 CNS 73.3% | UACC-257 melanoma 83.8% | M14 melanoma 38.8% | HCT-15 colon 85% | HT29 colon 21.1% | SNB-75 CNS 41% | SNB-19 CNS 82.9% | U251 CNS 54.1% | PC-3 prostate 74.4% | SK-MEL-5 melanoma 76.8% | UACC-62 melanoma 58% | LOX IMVI melanoma 71.3% | SK-MEL-28 melanoma 64.7%

CSCCC1NC(=O)C(C(C)=Nc2ccccc2)=C1O (stereo not given)
inactive: K-562 leukemia 124% | MALME-3M melanoma 112% | MDA-MB-231 breast 109% | RXF 393 renal 109% | SF-268 CNS 111% | SF-295 CNS 97.7% | SF-539 CNS 119% | UACC-257 melanoma 113% | M14 melanoma 103% | HCT-15 colon 117% | HT29 colon 108% | SNB-75 CNS 88.6% | SNB-19 CNS 116% | U251 CNS 111% | PC-3 prostate 92.7% | SK-MEL-5 melanoma 112% | UACC-62 melanoma 101% | LOX IMVI melanoma 105% | SK-MEL-28 melanoma 110%
